Source: PubChem BioAssay
The list is not random: actives were taken first. Their share in the collection is about 1.1%.
OPRM1-OPRD1 inv – inverse agonists of MOR-DOR heterodimerization, primary screen, cell-based, luminescence; cell-based MOR-DOR heterodimer luminescence, inverse agonism; inhibition, % at 9.3 µM; 340,000 tested, 0.21% active; in the data active = inhibition above about 22%, passing the limit was not always enough;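 note: 0% = cells with DMSO and 100% = wells without cells with DMSO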
MOR-DOR ag-1 – agonists of OPRM1-OPRD1 heterodimerization, primary screen, cell-based, luminescence. AID 504326, 2011. Mu-type opioid receptor (Homo sapiens) + Delta-type opioid receptor (Homo sapiens), …. 340,000 tested, 0.3% active. cells. activation, % at 9.3 µM;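 note: 0% = vehicle-treated cells and 100% = reference agonist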
HTR5A ag ctr – HTR5A agonists in luminescence cell assay, primary screen, counter-screen for OPRM1-OPRD1 heterodimer agonist project, full-deck HTS | 5-hydroxytryptamine receptor 5A (Homo sapiens), P47898 | cell-based | activation, % at 9.3 µM | 340,000 tested, 0.61% active; in the data active = activation mostly above about 9.5%, no sharp cut-off; inactive = mostly below about 7.6%;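 note: 0% = cells with vehicle only and 100% = reference agonist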
HTR5A inv ctr – HTR5A inverse agonists in luminescence cell assay, primary screen, counter-screen for OPRM1-OPRD1 heterodimer inverse agonist project, full-deck HTS; 5-hydroxytryptamine receptor 5A (Homo sapiens), P47898; HTR5A cell line, inverse agonism; inhibition, % at 9.3 µM; 340,000 tested, 0.083% active; AID 504634, 2011; in the data active = inhibition mostly above about 23%, no sharp cut-off; inactive = mostly below about 18%;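 note: 0% = cells with DMSO and 100% = no-cell wells with DMSO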
MOR-DOR ag-2 – OPRM1-OPRD1 heterodimerization promoters, counter-screen for HTR5A agonist project, cell-based, luminescence. AID 504913, 2011. shares compounds with HTR5A ag ctr. activation, % at 9.3 µM. U2OS counter-screen cells, complementation luminescence, 3 h. 800 tested, 13% active
HTR5A ag confirm – HTR5A agonists, retest of hits, confirmation, cell-based, luminescence. shares compounds with HTR5A ag ctr. HTR5A agonist cell assay. activation, % at 9.3 µM. 800 tested, 17% active; in the data active = activation above about 17%;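 note: 0% = cells with vehicle only and 100% = full reference agonist response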
Numbers without * were called inactive; x = no result shown. Cut-off read from the data, not from the text of the source, unless noted: active = activation above about 18%; inactive = the rest.

SMILES | OPRM1-OPRD1 inv | MOR-DOR ag-1 | HTR5A ag ctr | HTR5A inv ctr | MOR-DOR ag-2 | HTR5A ag confirm
C=CCn1c(O)c(C(CC)=NCCc2c[nH]c3ccccc23)c(=O)[nH]c1=O | 3.4 | -0.7 | 31.5* | -103.5 | -1.8 | -0.7
CCCCc1ccc2[nH]cc(CCN)c2c1 | -30.6 | 5.2 | 97.1* | -231.0 | -2.5 | -7.0
CC(=O)c1cn(CC(=O)NCCc2c[nH]c3ccccc23)c2ccccc12 | -3.9 | 0.8 | 5.2 | -17.5 | x | x
COc1ccc(C2=NS(=O)(=O)N(C)C(C(=O)N3CCC4(CC3)OCCO4)=C2)cc1OC | -2.4 | 0.5 | 1.5 | -1.5 | x | x
Cc1ccc(C(=O)N2CC2C)cc1 (centres undefined) | -6.0 | 1.2 | 7.6 | -29.7 | x | x
CNCCc1c[nH]c2ccc(O)cc12 | 9.4 | -1.7 | 124.1* | -303.7 | 2.9 | 5.7
Cc1cccc(CCNCc2cc3cccc(C)c3[nH]c2=O)c1 | -3.3 | 0.7 | 14.7* | -54.4 | 1.0 | 1.7
COc1ccc2c3c1OC1C(=O)CC[C@@]4(O)[C@@H](C2)N(CC2CC2)CC[C@]314 (some centres undefined) | -10.4 | 2.6 | -2.7 | 6.2 | x | x
CCCN(CCC)[C@@H]1CCc2cccc(O)c2C1 | 4.8 | -0.9 | 42.6* | -152.3 | 1.1 | 67.3*
CN1CCC(c2c[nH]c3ccccc23)C1 (centres undefined) | 18.2 | -3.5 | 29.0* | -106.1 | 22.5* | 10.3
COc1cc(CNCCc2c[nH]c3ccccc23)cc(OC)c1 | 16.8 | -3.5 | 15.4* | -57.4 | 368.7* | 2.1
c1ccc(C2N3CCCN23)cc1 (centres undefined) | -2.1 | 0.4 | 1.8 | 10.0 | x | x
CC1=C[C@@H]2c3cccc4[nH]cc(c34)C[C@H]2N(C)C1 | -22.6 | 4.8 | 26.2* | -93.3 | 1.4 | 33.9*
CC12CC(=O)C3C(CCC4CC(=O)C=CC43C)C1CCC2=O (centres undefined) | 15.6 | -3.0 | -3.6 | 14.1 | x | x
C[C@H]1CCCC(=O)CCC/C=C/c2cc(O)cc(O)c2C(=O)O1 | -15.8 | 2.9 | -4.4 | -23.9 | x | x
Clc1cc(I)cc(Cl)c1NC1=NCCN1 | 5.8 | -1.1 | 43.0* | -153.7 | 1.3 | -0.8
Fc1ccc(CNCCc2c[nH]c3ccccc23)cc1 | 14.5 | -2.8 | 4.6 | -12.8 | x | x
COc1ccc(CN2Cc3cnnn3-c3ccccc3C2C)cc1 (centres undefined) | 10.4 | -2.2 | -3.8 | 13.2 | x | x
CC[C@@H](O)C[C@H]1CCC[C@@]2(C[C@@H]3OC(=O)/C=C/[C@@](C)(O)[C@@H](O)[C@H](C)[C@@H](O)[C@H](OC4CCC(N(C)C)C(C)O4)[C@@H](O)[C@](C)(O)CCCCC/C=C/[C@@H]4CC(C)(C)O[C@@]4(O)C[C@H](O2)[C@H]3C)O1 (some centres undefined) | -8.9 | 2.0 | 6.4 | -24.6 | x | x
C=C(C)[C@@]12OC3(c4ccccc4)O[C@@H]1C1[C@@H]4O[C@]4(CO)[C@@H](O)[C@]4(O)C(=O)C(C)=C[C@H]4[C@@]1(O3)[C@H](C)[C@H]2OC(=O)/C=C/C=C/c1ccccc1 (some centres undefined) | 11.9 | -2.1 | 32.7* | 4.0 | -3.5 | -2.5
